Assay results published in PubChem BioAssay AID686978 (National Center for Advancing Translational Sciences (NCATS), 2013).
Values joined by “and” are separate entries in the source; they are usually repeats but may differ in a detail not shown here. Equal values may be shown once. Screen size: about 420,000 compounds; about 64,000 (15%) were called active. Another 27% or so got no clear call; they are omitted. Calls come from the whole dose curve; as a rule, active = well fitted inhibition curve with a large enough effect; inconclusive = small, poorly fitted or top-dose-only effect; inactive = flat fitted curve, though single readings scatter. A selection follows. A call without a number means that no potency is given here.

Test: qHTS for Inhibitors of human tyrosyl-DNA phosphodiesterase 1 (TDP1): qHTS in cells in absence of CPT; note: nearly all actives have a fitted effect of over 55% in size
Settings: DT40 Tdp1-/- hTDP1 cells, no CPT, ATP luminescence, 48 h; activity change, negative = growth inhibition: at 46.2 µM (top of the series)
Excerpt: Human tyrosyl-DNA phosphodiesterase 1 (TDP1) is a novel repair gene, and we propose to use it as a new target for anticancer drug development. TDP1 is not an essential protein, but under treatment with topoisomerase I poison (camptothecin: CPT), TDP1 works as a critical factor for cell survival. To directly identify novel TDP1 inhibitors active in a cellular environment, we have knocked-out the Tdp1 gene in chicken DT40 cells (Tdp1-/-) and generated a complemented counterpart cells that contains a stable transfection of the human TDP1 gene (Tdp1-/-;hTDP1 cells). For the primary screen, Tdp1-/-;hTDP1 cells will be exposed to small molecules in the presence or absence of CPT, and their growth kinetics will be evaluated after 48 hours by measuring ATP activity. […] The hit compounds will then be evaluated in the presence or absence of CPT using Tdp1-/- cells. […] In tertiary assays, biochemical gel-based assays will be used to assess whether the hit compounds specifically target TDP1.
To this end, we have screened this cell line against the MLSMR in two primary screens. In one screen we add CPT and in the other we screen in the absence of CPT; this AID represents the screen where CPT was absent.
NIH Chemical Genomics Center [NCGC]
NIH Molecular Libraries Probe Centers Network [MLPCN]
Assay Submitter (PI): Yves Pommier, NCI
DT40-hTDP1 cells without 20 nM Camptothecin (add 20 microL of DMSO in 1 L of cell culture medium) were dispensed at 400 cells/5microL/well in tissue culture treated 1536-well white wall/solid bottom assay plates (Greiner Bio-One North America, NC, U.S.A.) using a Multidrop Combi 8 channel dispenser (Thermo Fisher, Waltham, MA, USA). 23 nL compounds and controls were transferred using the pin tool (Kalypsys, San Diego, CA, USA) to the assay plates. The assay plates were then incubated at 37 masculineC for a minimum 48 hr. Three microL of Cell Titer Glo solution was added to the plates and incubated at RT in dark for 30 min. Luminescence was read using ViewLux (Perkin Elmer) with 1 sec exposure slow speed, high gain and 2x binning.
Potency is the fitted concentration of half-maximal effect.

Structure (SMILES)	Potency
CSCCC(NC(=O)c1ccco1)C(=O)OCC(=O)Nc1ncc(Cl)c(C)c1Cl (stereo not given)	inactive
Cc1cc(C(=O)NCC2Cc3cccc(-c4cncnc4)c3O2)c(C)o1 (stereo not given)	inactive
COc1ccc(NC(=O)C(CC(C)C)NS(=O)(=O)c2ccc3c(c2)CCN3C(C)=O)cc1OC (stereo not given)	inactive
Cc1nc(N2CCOCC2)c2c(C(=O)NCc3cccc(Cl)c3)c(C)oc2n1	inactive
Cn1c(=O)c2c(nc(N3CCOCC3)n2CCNC2=NCCC2)n(C)c1=O	inactive
CCC(C)N(C(=O)Cn1nc(C)c([N+](=O)[O-])c1C)C1CCS(=O)(=O)C1 (stereo not given)	inactive
COc1cccc(-n2c(SCC(=O)NC3CCS(=O)(=O)C3)nc3ccccc3c2=O)c1 (stereo not given)	inactive
CCCC1(C(=O)OC)NC(c2ccco2)C2C(=O)N(C)C(=O)C21 (stereo not given)	inactive
c1ccc2c(c1)CCc1snnc1-2	inactive
CCOC(=O)Cn1nnnc1C	inactive
Cc1ccccc1C(=O)NC(=S)NC1CC1	inactive
COC(=O)Cc1cnc(NC(=O)CSc2nc(C(C)C)cc(=O)[nH]2)s1	inactive
CCc1nnc(NC(=O)c2cc(S(=O)(=O)N3CCN(CC)CC3)ccc2Cl)s1	inactive
COc1ccc(OCCCC(=O)Oc2ccc(OC)cc2)cc1	inactive
COc1ccc(C(C)C)cc1S(=O)(=O)Nc1ncn[nH]1	inactive
CCOC(=O)c1c(Cc2ccc(Cl)cc2)c[nH]c1C	inactive
O=C(NC1CCCCC1)C1CCC(CNS(=O)(=O)c2ccccc2)CC1 (stereo not given)	inactive
CC(C)(C)c1ccc(C(=O)NCC(c2ccco2)S(=O)(=O)c2ccc(F)cc2)cc1 (stereo not given)	20.6 µM (active)
Cc1ccccc1NC(=O)c1cnn(-c2ccccc2)c1NC(=O)c1ccco1	inactive
O=C(CSc1nc2nccnc2c(=O)n1Cc1cccs1)Nc1ccccc1F	inactive
CC(=O)Nc1ccc(/C=N/Nc2ccc(C(=O)c3c(C)cc4ccccn34)cc2[N+](=O)[O-])cc1	11.6 µM (active)
Cc1cccc(C)c1NC(=O)N1CC=C(n2c(=O)[nH]c3ccccc32)CC1	20.6 µM (active)

Structure (SMILES)	Potency
COCCNc1nnc(SCC(=O)NNC(=O)c2ccco2)s1	inactive
CCC1CN(CCNC(=O)c2cccc(C)n2)Cc2cc(OC)ccc2O1 (stereo not given)	inactive
CCc1nc2ccc(C(=O)N3CCN(c4cc(Cl)ccc4C)CC3)cc2nc1CC	18.4 µM (active)
CC1CCC(NC(=O)c2ccc(N3CCCC3=O)cc2)CC1 (stereo not given)	inactive
CCc1nc2ccc(C(=O)Nc3cccc(OC)c3)cn2c1N(CCC(C)C)CCN(C)C	inactive
Cc1cccc(C)c1NC(=O)CNC(=O)C1CCCC1	inactive
O=C(Cn1cnc2c(OCc3ccccc3)ncnc21)NCCCn1ccnc1	inactive
CC(=O)Oc1ccc2c(=O)oc(-c3ccc([N+](=O)[O-])cc3)nc2c1	inactive
Cc1nc2sc(C(=O)c3ccccc3)c(N)c2c2c1CCCC2	20.6 µM (active)
CC(C)c1nc(CNC(=O)CC2C(=O)NCCN2Cc2cccc(F)c2F)cs1 (stereo not given)	inactive
Cc1nnc(NCCO)c2ccccc12	inactive
CCCCCC1CCC(c2nnc(SCC(C)=O)o2)CC1 (stereo not given)	inactive
COc1ccc(Cl)cc1NC(=O)CSc1nc(=O)[nH]c2c1CCCC2	inactive
Cc1ccc(-c2csc(NC(=O)Cn3[nH]c(=O)c4ccccc4c3=O)n2)cc1	16.4 µM (active)
CCOc1ccc(S(=O)(=O)N(CC(=O)NCC(F)(F)F)Cc2ccco2)cc1	inactive
CC(C)CCN1CCN=C1N(C)C	inactive
C=CCn1c(=O)c(C(=O)Nc2ncccc2O)c(O)c2ccccc21	inactive
COC(=O)CNC(=O)c1ccccc1F	inactive
COc1ccc(CNS(=O)(=O)c2cc(-c3cc(C)no3)ccc2C(C)C)cc1	0.731 µM (active)
COc1ccccc1NS(=O)(=O)c1ccc(C)c(C(=O)NCC(c2ccco2)N(C)C)c1 (stereo not given)	inactive
CC(=O)N1CCSc2ccc(S(=O)(=O)N3CCC(C)CC3)cc21	14.6 µM (active)
COCC(=O)Nc1c(C(=O)N2CCCC2)oc2ccccc12	inactive

Structure (SMILES)	Potency
COc1ccccc1C(=O)COC(=O)CSCC(=O)Nc1cc(C)on1	inactive
O=c1c2ccccc2ncn1CCCCOc1ccccc1F	inactive
COc1ccc(C(=O)NC(=S)Nc2ccc(N3CCCC3)cc2)cc1OC	8.2 µM (active)
O=C(COc1ccc(-n2cnnn2)cc1)Nc1ccccc1Cl	inactive
NCCCNCCCCN(CCCN)/[N+]([O-])=N/O	13.3 µM (active)
CC1=CC(=O)C=CC1(C)C(Cl)(Cl)Cl (stereo not given)	inactive
COc1ccc(-c2n[nH]c3c2CN(C(=O)c2ccc(F)cc2)CC3)cc1	inactive
O=C1C=C(c2ccnc3cc(Cl)ccc23)C[C@@H](c2ccc3c(c2)OCO3)C1	16.4 µM (active)
COCc1c(C(=O)N/N=C/C2CC=CCC2)nnn1-c1nonc1N (stereo not given)	inactive
CCc1nn(CCCN2CCN(c3cccc(Cl)c3)CC2)c(=O)n1CCOc1ccccc1	15 µM (active) and 5.31 µM (active)
c1ccc(-c2cc(-c3ccccc3)[nH]n2)cc1	inactive
Cc1cc2c(cc1S(=O)(=O)NCc1ccc(Cl)cc1)OCC(=O)N2	inactive
CCc1ccc(CN(C)C(=O)CCc2nnc(-c3ccc(-c4ccccc4)cc3)o2)nc1	11.6 µM (active)
Fc1cc(F)c2nc(N3CCOCC3)sc2c1	inactive
O=C1c2cccnc2C(Nc2ccc(S(=O)(=O)N3CCCCCC3)cc2)N1Cc1ccccc1 (stereo not given)	inactive
Cc1ccc(CNC(=O)C2CCCN2S(=O)(=O)c2ccc3c(c2)C(C)(C)C(=O)N3C)cc1 (stereo not given)	inactive
CCC1OC(c2ccc([N+](=O)[O-])cc2)=Nc2ccccc21 (stereo not given)	inactive
CCc1noc(C)c1C(=O)OCC(=O)c1ccc(NC(=O)CC(C)C)cc1	25.9 µM (active)
COc1ccccc1OCCCC(=O)Nc1ccc2c(c1)OCCO2	inactive
O=C(O)c1ccc(N/N=C/c2ccc3ncccc3c2)cc1	inactive
FC(F)(F)c1cc(-c2ccco2)nc(N2CCOCC2)n1	inactive
